Screens as filed in PubChem BioAssay.
Shown are actives, neighbours in structure and some others; about 2.7% of the full set was active somewhere.
Wnt act: Wnt/beta-catenin pathway activators, primary screen, cell-based, plate reader, single point; Wnt/beta-catenin reporter cell assay, activator; activation, % at 9.35 µM; hit rate 1.2% among 300,000; in the data active = activation above about 30%, passing the limit was not always enough
INS-1E GSIS act: GLuc luminescence reporter in INS-1E cells, primary screen for activators of glucose-dependent secretion of insulin. INS-1E GLuc reporter insulin secretion, 2-3 h. activation, % at 16.6 µM. hit rate 0.61% among 370,000;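 active = lowest replicate activation of at least 40%, so every replicate reaches that level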
F508del corr: F508del CFTR correction, initial screen, CFBE line, single point. AID 720511, 2013. activity (quench increase), % at 7.58 µM. hit rate 0.36% among 350,000. CFBE cells, YFP halide quenching; stimulated with forskolin plus potentiator P3; % fluorescence drop versus neutral controls;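 active = mean added fluorescence quench of at least 8% versus neutral control, with both replicates also reaching 8%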;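 also: cells transiently co-express mutant CFTR-F508del with the halide-sensitive YFP; corrector assay measuring rescue of mutant channel to the surface after 24 h compound exposure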
HIV Env fusion: inhibitors of HIV-1 Env-driven cell-cell fusion, primary screen, HeLa-JRFL effector, CEM21 target cells, luciferase. inhibition, % at 12.3 µM. AID 651610, 2012. hit rate 1.1% among 360,000;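 active = mean replicate inhibition score of at least 50 and every replicate individually at or above 50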
MITF TRPM1 HTS: activators of MITF-driven TRPM1 promoter reporter, primary screen, cell-based, SK-MEL-5, luciferase, single point | activation, % at 12.5 µM | AID 588334, 2011 | hit rate 0.75% among 300,000 | SK-MEL-5 TRPM1-promoter luciferase, 24 h; % of positive control, neutral wells = 0;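 active = mean activation of at least 80% with every replicate also reaching 80%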
Numbers stand for hits; i = inactive; ? = inconclusive; nt = not tested or not shown; ! = a repeat was not active; [ ] = dose if it differs, or a comment.

SMILES	Wnt act	INS-1E GSIS act	F508del corr	HIV Env fusion	MITF TRPM1 HTS
Cc1noc(C)c1S(=O)(=O)Nc1ccc2c(c1)C(=O)N([C@@H](C)CO)C[C@H](C)[C@H](CN(C)S(=O)(=O)c1cccs1)OCCCC[C@@H](C)O2	nt	i	i	i	nt
C[C@H](CO)N1C[C@H](C)[C@@H](CN(C)Cc2ccncc2)Oc2cc(C#CC(C)(C)O)ccc2S1(=O)=O	nt	i	i	i	nt
O=C(O/N=C\c1ccc(N2CCCCC2)c([N+](=O)[O-])c1)c1cccc(Cl)c1	nt	nt	nt	nt	i
COCC(=O)N1CC2(CN(Cc3ccccc3Cl)C2)c2c([nH]c3cc(OC)ccc23)[C@H]1CO	nt	i	nt	nt	nt
CC(C)C[C@@H](CN(C)N=O)N(C[C@H](Cc1ccccc1)N(CCc1ccccc1)N=O)N=O	i	i	i	94	i
Cc1cccc(N=Nc2cnc(N)s2)c1	34.7	i	i	i	i
C[C@@H]1CN([C@H](C)CO)C(=O)c2cccc(NS(C)(=O)=O)c2O[C@H]1CN(C)C(=O)Nc1cccc2ccccc12	nt	i	i	i	nt
CCOc1ccc(-c2nnn(CC(=O)Nc3cccc(OC)c3)n2)cc1OCC	33	i	nt	i	i
COC(=O)[C@@H](Cc1c[nH]c2ccccc12)NC(=O)c1ccc2c(c1)OCO2	38	i	i	i	i
C[C@@H]1CN([C@H](C)CO)C(=O)c2cc(NS(=O)(=O)c3ccc(Cl)cc3)ccc2O[C@@H](C)CCCCO[C@@H]1CN(C)Cc1ccc2c(c1)OCO2	nt	i	i	68![16.7 µM]	nt
Cc1cc(=O)[nH]c2ccccc12	nt	nt	nt	nt	i
C[C@@H]1CN([C@H](C)CO)C(=O)Cc2cc(NS(=O)(=O)c3ccc(F)cc3)ccc2O[C@H]1CN(C)C(=O)Nc1ccc2c(c1)OCO2	nt	i	i	i	nt
CCOc1ccc(-n2nnnc2-c2nc3ccccc3s2)cc1	i	90	nt	i	i
Clc1ccc2nc(CSc3nc4ccccc4o3)cn2c1	58	nt	nt	i	nt
COc1ccc(S(=O)(=O)Nc2ccc3c(c2)C(=O)N([C@H](C)CO)C[C@@H](C)[C@H](CN(C)Cc2ccccc2)OCCCC[C@H](C)O3)cc1	nt	i	i	i	nt
COc1cccc(-c2ccc3n(c2=O)C[C@@H]2[C@@H](CO)[C@H](C(=O)N(C)C)[C@H]3N2Cc2cncnc2)c1	nt	i	i	nt	nt
COCCN(C(=O)CCc1ccc(OC)cc1)c1nnc(-c2ccncc2)s1	i	i	i	i	i
CCOC(=O)c1ccc(NC(=O)/C=C/c2cccs2)cc1	i	i	i	i	87.7
Cc1ccc(S(=O)(=O)N[C@H]2CC[C@@H](CCn3cc(C4(O)CCCC4)nn3)O[C@@H]2CO)cc1	nt	i	i	i	nt
CCN(C(=O)CSc1nc2ccccc2c(=O)n1-c1ccccc1F)C1CCS(=O)(=O)C1 (stereo not drawn)	i	i	10.9	nt	i
CCOC(=O)c1ccc(NC(=O)N(CC)CC)cc1	49.3	nt	nt	i	i
C[C@H]1CN([C@@H](C)CO)C(=O)c2cc(C#CC(C)(C)O)cnc2O[C@@H]1CN(C)C(=O)C1CCCCC1	nt	i	i	i	nt
O=C(NNC1CCN(Cc2ccccc2)CC1)c1ccccc1	i	44	i	nt	i
O=C1NC(c2ccc(Br)cc2)=N/C1=C/c1ccco1	nt	i	nt	i	97.1
C[C@H](CO)N1C[C@H](C)[C@H](CN(C)C(=O)NC2CCCC2)Oc2ncc(-c3cc4ccccc4o3)cc2C1=O	nt	i	i	i	nt
SMILES	Wnt act	INS-1E GSIS act	F508del corr	HIV Env fusion	MITF TRPM1 HTS
O=C(NCCc1ccccn1)c1ccc(OC2CCN(CCc3ccccc3)CC2)cc1	?	i	i	i	80
O=C(C[C@H]1CC[C@H](NS(=O)(=O)c2ccccc2)[C@@H](CO)O1)N1CCc2ccccc2C1	nt	i	i	i	nt
CCS(=O)(=O)N[C@H]1CC[C@H](CC(=O)N2CCCCC2)O[C@H]1CO	nt	nt	i	i	nt
CC1=NN(c2ccccc2)C(=O)C1N=Nc1cccc(O)c1 (stereo not drawn)	i	i	19.1	i	nt
C[C@H]1CN([C@@H](C)CO)C(=O)c2cccc(NS(C)(=O)=O)c2O[C@H]1CN(C)S(=O)(=O)c1cccs1	nt	i	i	nt	nt
Cc1cccc(C(P(=O)(c2ccccc2)c2ccccc2)P(=O)(c2ccccc2)c2ccccc2)n1	i	i	nt	64	i
Cc1cccc(S(=O)(=O)N[C@H]2CC[C@@H](CCNC(=O)CCN3CCCCC3)O[C@@H]2CO)c1	nt	i	i	i	nt
COc1ccccc1C(=O)Nc1nnc(SCC(=O)NCC2CCCO2)s1 (stereo not drawn)	34	i	i	i	?
Cc1ccccc1Cn1cnc2c(cnn2C(C)(C)C)c1=O	nt	i	nt	nt	i
C[C@@H]1CN([C@@H](C)CO)C(=O)c2cccc(NC(=O)C3CCOCC3)c2O[C@@H]1CN(C)Cc1ccncc1	nt	i	i	i	nt
CC(C)NC(=O)c1ccc2c3n(nc2c1)-c1ccc(Cl)cc1CO3	34	i	i	i	102
N#Cc1ccc(C(=O)N2CCCCC2c2cc(C(=O)Nc3cccc(C#N)c3)no2)cc1 (stereo not drawn)	36	nt	i	i	nt
Cc1csc(N(C)C(=O)CSc2nnc(COc3cccc4ccccc34)o2)n1	i	nt	nt	105	i
O=C(C[C@@H]1CC[C@H](NC(=O)c2cccc(F)c2)[C@H](CO)O1)NCc1ccc(Oc2ccccc2)cc1	nt	i	i	62[16.7 µM]	nt
COc1nc(-c2ccc(Cl)cc2)ccc1-c1noc(-c2ccco2)n1	i	66	nt	i	i
Cc1cccc(-c2ccc(C3[C@@H]4CN(C(=O)C5CCCCC5)C[C@H]3N4)cc2)c1 (stereo partly drawn)	nt	213!	i	nt	nt
COc1cccc2c1C(=O)c1c(O)c3c(c(O)c1C2=O)CC(O)(C(=O)CO)CC3OC1CC(N(C)C)C(O)C(C)O1 (stereo not drawn)	i	nt	25.2	58.6	nt
COC(=O)C[C@@H]1C[C@H]2c3cc(NC(=O)Nc4ccc(C(F)(F)F)cc4)ccc3O[C@H]2[C@@H](CO)O1	nt	i	i	i	nt
O=C(CSc1nnc(-c2n[nH]c3ccccc23)n1-c1ccccc1)Nc1cccc(Cl)c1	i	i	nt	70	i
COc1ccc2c3c([nH]c2c1)[C@@H](CO)N(C(=O)CN1CCOCC1)CC31CCN(C(C)=O)CC1	nt	i	i	nt	nt
O=c1c2cc(-c3ccccc3)sc2ncn1-n1cccc1	i	nt	nt	i	84.9
CC(C)(C)n1ncc2c(=O)n(Cc3cccc(Cn4cnc5c(cnn5C(C)(C)C)c4=O)c3F)cnc21	i	i	i	92	i
COCC(=O)Nc1ccc2c(c1)[C@@H]1C[C@H](CC(=O)NCc3ccccn3)O[C@H](CO)[C@@H]1O2	nt	i	i	i	nt
